Shown are actives, neighbours in structure and some others; about 32% of the full set was active somewhere.
CYP2C9 inh: human CYP2C9 inhibition; P11712; CYP2C9 Supersomes, luciferin-H conversion, luminescence; inhibition, % at 5 µM; 96,000 compounds, 20% hits;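 active = blocking of liver enzyme CYP2C9 beyond about 50% at 5 µM, limit read from the data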
Target sequence (P11712 whole entry, looked up): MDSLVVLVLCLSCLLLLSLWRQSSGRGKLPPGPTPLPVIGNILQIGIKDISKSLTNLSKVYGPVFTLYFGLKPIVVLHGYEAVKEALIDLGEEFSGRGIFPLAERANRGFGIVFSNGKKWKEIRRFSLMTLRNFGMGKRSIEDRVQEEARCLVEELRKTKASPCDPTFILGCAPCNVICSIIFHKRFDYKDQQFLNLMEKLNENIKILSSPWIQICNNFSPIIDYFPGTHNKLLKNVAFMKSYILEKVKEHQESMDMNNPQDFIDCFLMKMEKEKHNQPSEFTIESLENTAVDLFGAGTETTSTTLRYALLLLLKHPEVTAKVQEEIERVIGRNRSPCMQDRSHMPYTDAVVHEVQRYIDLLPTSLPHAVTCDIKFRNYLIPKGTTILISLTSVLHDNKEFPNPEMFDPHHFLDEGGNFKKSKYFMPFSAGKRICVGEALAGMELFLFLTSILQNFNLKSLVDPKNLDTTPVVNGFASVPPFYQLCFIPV
CYP2C9 act: activators of human CYP2C9; P11712; recombinant CYP2C9, luciferin-H conversion, luminescence; hits give high values; factor 1 = untreated enzyme, 0 = blocked; activation factor at 5 µM; 96,000 compounds, 1.4% hits; AID 1024;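 active = activation factor of 2 or more for CYP2C9 at a 5 µM dose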;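 note: 0 = sulfaphenazole-blocked wells and 1 = vehicle-only wells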
CYP2C19 inhib: human CYP2C19 inhibition; inhibition, % at 5 µM; P33261; 96,000 compounds, 21% hits; CYP2C19 Supersomes, luciferin-H EGE luminescence, 30 min;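 active = CYP2C19 inhibition above a set limit at 5 µM in the primary screen, cut at about 50% in these data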;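 note: plate controls were negative control wells for no effect and 2.5 mM tranylcypromine positive control for full effect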
PostGolgi yeast: growth inhibition of a yeast mutant, post-Golgi transport screen. post-Golgi transport phenotypic cell assay. 98,000 compounds, 0.9% hits. inhibition, % at 10 µM. AID 739;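 note: yeast cells grown in 1536-well plates; yeast grown about 18 h at 30C before absorbance read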
PostGolgi ctrl: yeast control strain growth, post-Golgi counter-screen; efflux-deficient yeast background strain, growth absorbance A615, 16 h; inhibition, % at 10 µM; 98,000 compounds, 5% hits; AID 738
CYP2C19 act: increases human CYP2C19 enzyme activity. 96,000 tested, under 10 active. P33261. recombinant CYP2C19, luciferin-H EGE luminescence; hits give high values; 0 = fully inhibited enzyme, 1 = untreated enzyme. activation factor at 5 µM;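 active = activation factor of at least 2 at 5 µM in the primary screen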;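 note: 0 = wells with 2.5 mM tranylcypromine and 1 = vehicle-only wells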
Active calls of the source: *; / = no result shown. Cut-off read from the data, not from the text of the source, unless noted: active = inhibition above about 30%; inactive = the rest.

SMILES	CYP2C9 inh	CYP2C9 act	CYP2C19 inhib	PostGolgi yeast	PostGolgi ctrl	CYP2C19 act
CCCn1c(NCc2c[nH]c3ccccc23)nc2ccccc21	32	0.7	71*	-4	0	0.3
COc1cc(-c2nnc(SCC(=O)c3cc(C)n(CC4CCCO4)c3C)o2)cc(OC)c1OC (stereo not given)	20	0.8	14	-7	7	0.9
COc1ccc2nc(NC(=O)Cc3cccs3)sc2c1	49	0.5	33	7	-2	0.7
CC(CSc1nc2ccccc2s1)Cn1c(N2CCCC2)nc2c1c(=O)[nH]c(=O)n2C (stereo not given)	21	0.8	4	18	24	1
On1onc2c3cc(-c4ccccc4)nc3ccc21	65*	0.3	25	96*	94*	0.8
COc1cccc(-n2c(C)nc3cc(C(=O)O)ccc32)c1	-32	1.3	-26	-3	9	1.3
COc1ccccc1CNC(=O)Cn1cccc1	-9	1.1	38	19	6	0.6
Cc1c(NS(=O)(=O)CC23CCC(CC2=O)C3(C)C)c(=O)n(-c2ccccc2)n1C (stereo not given)	-5	1	55*	-3	5	0.5
O=C(NCc1ccncc1)c1c(F)c(F)c(F)c(F)c1F	67*	0.3	24	2	-2	0.8
CN(C)CCN1C(=O)C(=O)/C(=C(/O)c2ccccc2)C1c1ccccc1F (stereo not given)	5	0.9	9	2	13	0.9
Cn1cc(Cl)c(C(=O)Nc2nc3ccccc3s2)n1	-6	1.1	54*	5	5	0.5
Cn1c(=O)c2c(ncn2CC(=O)Nc2ccc(Cl)cc2Cl)n(C)c1=O	13	0.9	18	-5	10	0.8
CCCC(=O)Nc1ccc(S(=O)(=O)N2CCCC2)cc1	16	0.8	2	-4	0	1
Cc1ccc(NC(=O)Cc2ccc3c(c2)CCCC3)cc1C	-30	1.3	42	-1	-1	0.6
COc1ccc(OC)c(C2=Nn3c(nnc3-c3ccco3)SC2)c1	69*	0.3	85*	0	26	0.1
CN(C)CCn1c(=O)n(Cc2ccco2)c(=O)c2c3c(sc21)CCCCC3	16	0.8	6	2	-2	0.9
Cc1cccc(NC(=O)CCNS(=O)(=O)c2cccc3nsnc23)c1	18	0.8	67*	10	9	0.3
O=C(NCc1ccco1)c1cc(-c2ccccc2)on1	-108	2.1*	8	1	2	0.9
COC(=O)c1cccc(NC(=O)Cn2cnc3c2c(=O)n(C)c(=O)n3C)c1	61*	0.4	18	/	/	0.8
O=c1nc(N2CCCCC2)nc2n1CCO2	-5	1.1	4	14	20	1
COc1ccc(S(=O)(=O)N2CCCC(C(=O)NC3CCCCC3)C2)cc1 (stereo not given)	-31	1.3	1	-2	32*	1
CC1=Nc2ccccc2/C1=C\c1nc(-c2ccccc2)oc1O	95*	0.1	42	5	30	0.6
Cc1ccccc1Cn1nc(C)c(NC(=O)c2cc3nc(-c4ccco4)cc(C(F)(F)F)n3n2)c1C	47	0.5	-4	9	10	1
Cc1ccc(CNCc2ccccc2Cl)cc1	21	0.8	99*	-3	-4	0
Cc1c(NS(=O)(=O)c2ccc3c(c2)n(C)c(=O)n3C)c(=O)n(-c2ccccc2)n1C	2	1	-19	9	-1	1.2
SMILES	CYP2C9 inh	CYP2C9 act	CYP2C19 inhib	PostGolgi yeast	PostGolgi ctrl	CYP2C19 act
CCOC(=O)N1CCC(N2Cc3cccc(C(=O)Nc4ccc(CC)cc4)c3C2=O)CC1	100*	0	94*	0	34*	0.1
CCCCn1c(NC(C)CC)nc2c1c(=O)[nH]c(=O)n2C (stereo not given)	53*	0.5	9	-3	-2	0.9
Cc1ccc(NC(=O)c2ccc(-n3cncn3)c([N+](=O)[O-])c2)cc1	91*	0.1	100*	1	23	0
O=C(CCCn1c(=S)[nH]c2ccc(Br)cc2c1=O)NCC1CCCO1 (stereo not given)	-38	1.4	14	-9	3	0.9
COCCCn1c(SCC(=O)NC(C)C)nnc1-c1ccccc1	-6	1.1	5	2	7	1
CCOCCCN1CC(C(=O)NCCc2ccc(C)cc2)CC1=O (stereo not given)	22	0.8	-8	8	4	1.1
CC(=O)Nc1cccc(S(=O)(=O)N2CCCCCC2)c1	-148	2.5*	75*	1	3	0.2

Source: PubChem
